Screens as filed in PubChem BioAssay.
CHO-K1 Ca antag: counter-screen for M1 antagonists: effect in parental CHO-K1 cells; ATP-induced calcium, Fluo-8 fluorescence; inhibition, % at 3 µM; 360,000 tested, 0.6% active; AID 602250;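 active = inhibition above a per-plate cutoff, the plate's mean sample inhibition plus 3 SD, cut at about 24% in these data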;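 note: 0% = DMSO plus EC80 ATP and 100% = DMSO alone without ATP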
CHRM1 PAM: potentiates human M1 receptor response to acetylcholine. P11229. CHO-K1 hM1, Fluo-8 calcium fluorescence, ACh EC20; 0% = ACh EC20, 100% = maximal ACh. activation, % at 3 µM. 360,000 tested, 0.088% active; in the data active = activation above about 19%, passing the limit was not always enough
Target sequence (P11229 whole entry, looked up): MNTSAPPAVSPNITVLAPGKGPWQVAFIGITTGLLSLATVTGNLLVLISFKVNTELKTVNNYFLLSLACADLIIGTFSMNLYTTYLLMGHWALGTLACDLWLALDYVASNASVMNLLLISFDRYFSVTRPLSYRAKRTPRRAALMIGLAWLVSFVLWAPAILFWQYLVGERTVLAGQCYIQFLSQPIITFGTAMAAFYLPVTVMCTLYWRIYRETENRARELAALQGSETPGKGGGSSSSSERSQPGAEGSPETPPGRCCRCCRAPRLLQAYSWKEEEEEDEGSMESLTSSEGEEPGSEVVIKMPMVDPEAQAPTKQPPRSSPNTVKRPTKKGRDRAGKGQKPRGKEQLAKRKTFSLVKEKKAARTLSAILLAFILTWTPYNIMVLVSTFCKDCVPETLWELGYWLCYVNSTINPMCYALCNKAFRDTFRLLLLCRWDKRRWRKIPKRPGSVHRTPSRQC
M1 antag: human CHRM1 antagonism; inhibition, % at 3 µM; 360,000 tested, 1.3% active; CHO-K1 hM1, Fluo-8 calcium fluorescence, ACh EC80 antagonist; AID 588852;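 active = percent inhibition above its own plate's cutoff, namely the mean of that plate's compound wells plus 3 SD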;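 note: peak over basal fluorescence ratio during 140 s after agonist addition; 0% = ACh EC80 plus DMSO and 100% = DMSO alone without agonist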
CHRM1 agonist: agonists of human M1 muscarinic receptor; CHO-K1 hM1, Fluo-8 calcium fluorescence, agonist mode; 0% DMSO, 100% acetylcholine EC100; AID 588814; activation, % at 3 µM; 360,000 tested, 0.33% active; P11229;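 active = activation above the run's mean compound activation plus 3 SD, cut at about 16% in these data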;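 note: peak over basal fluorescence ratio within a 140 s kinetic read after compound addition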
M1 ag parental: nonselective activator or artifact in parental CHO-K1 cells; Fluo-8 calcium fluorescence; scaled to maximal ATP response, vehicle zero; activation, % at 3 µM; 360,000 tested, 0.48% active; in the data active = activation above about 15%;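 note: untransfected CHO-K1 host cells lacking M1 receptor as counterscreen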
M1 PAM parental: nonselective activator or artifact in parental CHO-K1 calcium assay | activation, % at 3 µM | 360,000 tested, 0.02% active | ATP EC20, Fluo-8 calcium fluorescence; 0% at ATP EC20, 100% at ATP max;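 active = activation above the run cutoff, the mean activation of all test compounds plus 3 SD, cut at about 40% in these data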;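 note: peak over basal fluorescence ratio in a 140 s read after ATP addition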
* marks the source's active call; other numbers are inactive results. Rows were chosen to be rich in hits. Some 2.3% of all compounds tested hit in one or more screens of this group.

SMILES	CHO-K1 Ca antag	CHRM1 PAM	M1 antag	CHRM1 agonist	M1 ag parental	M1 PAM parental
CC1(C(=O)NS(=O)(=O)c2ccc(C#N)cc2)CCN1C(=O)CC1CCCCC1 (centres undefined)	11.6	-3.2	2.6	-2.8	-0.8	-4.3
CC1CC(C)(C)CC2(C1)NC(=O)N(CC(=O)N1CCN(S(=O)(=O)c3ccc(F)c(F)c3F)CC1)C2=O (centres undefined)	-8.4	6.5	-8.6	-8.2	-0.1	-9.0
COCCN(Cc1ccccc1)C(=O)Cc1ccc(OC)c(S(=O)(=O)N2CCOCC2)c1	-6.9	3.9	-10.3	-1.1	2.4	11.8
COc1cccc(CN2CCN(C(=O)c3ccc(-c4ccccc4)cc3)CC2)c1	5.2	-3.1	9.5	-3.9	15.6*	10.6
Cc1sc[n+](CC(=O)c2ccc(Br)cc2)c1C	-8.3	-2.3	4.5	-5.3	0.6	2.9
O=C(Nc1cccc(S(=O)(=O)N2CCCCC2)c1)c1ccccc1NS(=O)(=O)c1ccc(F)cc1	23.0	-4.5	15.2	1.1	10.9	-2.0
CSc1ccc(CN2CCC(CO)(Cc3ccc(Cl)cc3)CC2)cc1	-3.1	-22.9	55.7*	-2.3	3.4	11.2
C=CCn1c(SCC#N)nc2sc(CC)cc2c1=O	-19.3	-20.4	34.2*	-6.2	1.3	-7.0
CCCCN1C2=NC(c3ccccc3)CN2c2ccccc21 (centres undefined)	-7.7	-16.3	39.5*	-3.9	3.7	11.5
Cn1c(=O)oc2cc(S(=O)(=O)N3CCCC(C(=O)NCc4ccc5c(c4)OCO5)C3)ccc21 (centres undefined)	-9.7	8.6	-13.1	-2.8	0.2	15.6
Brc1cccc(OCCCCN2CCCCC2)c1	-7.3	-26.5	78.1*	-9.8	0.9	19.8
Cc1cccc(CN2C(=O)/C(=C\c3ccc(C(=O)NCCN4CCOCC4)cc3)Sc3ccccc32)c1	-0.6	-11.0	32.5*	0.7	6.8	17.1
O=C(CCNS(=O)(=O)c1ccc(Br)s1)NCc1ccc(F)cc1	29.4*	-5.1	5.7	-4.6	-0.4	-15.5
Cc1nnsc1C(=O)NC1CCCc2c1cnn2-c1ccc(F)cc1F (centres undefined)	14.7	-11.2	31.3*	0.6	10.2	-14.4
Cn1cc([N+](=O)[O-])c(C(=O)n2cccn2)n1	-11.6	3.3	-12.5	-1.8	-0.4	0.5
O=C/C(=C\Nc1ccc(C(=O)N2CCOCC2)cc1)c1nc2ccccc2o1	-10.6	11.2	-17.2	-4.3	3.8	10.0
COc1cc(NC(=O)COc2ccc(C)c(C)c2)ccc1NC(=O)c1ccco1	-14.1	0.2	-6.5	-4.5	1.7	-11.9
CC(NC(=O)CN1C(=O)NC2(CCCCCC2)C1=O)c1ccccc1Cl (centres undefined)	6.1	2.0	4.5	-0.3	0.0	-10.3
O=c1c2ccccc2c2ccccc2c(=O)n1Nc1ccccc1	12.0	6.2	-11.9	-0.1	4.3	20.3
Nc1[nH]n(-c2ccccc2)c(=O)c1N=Nc1ccccc1[N+](=O)[O-]	-4.2	4.7	-0.8	-0.7	0.1	-9.2
O=C1[C@H]2[C@@H](c3ccc(F)cc3)N3C(=O)N(c4cccc(Br)c4)C(=O)[C@@]3(Cc3ccc(Cl)cc3)[C@H]2C(=O)N1C1CCCCC1	-2.5	27.2*	-17.1	4.1	-0.3	1.8
Cc1ccc(S(=O)(=O)Nc2ccc(C(=O)N3CCN(c4ccccc4O)CC3)cc2)cc1[N+](=O)[O-]	14.1	5.8	-11.9	-0.7	1.2	2.3
CC1CC(C)CN(C(=O)c2ccc(Br)c(S(=O)(=O)N3CCOCC3)c2)C1 (centres undefined)	-1.7	2.2	0.0	-0.7	1.5	7.9
Nc1ccc(-c2c3ccc(=O)cc-3oc3cc(O)ccc23)cc1C(=O)O	27.0*	-37.5	54.7*	277.5*	133.5*	-27.7
COc1ccc(Nc2sc(C(=O)c3ccc(Cl)cc3)c(N)c2C(=O)Nc2ccccc2OC)cc1	31.5*	-5.4	44.0*	38.6*	19.6*	13.4
SMILES	CHO-K1 Ca antag	CHRM1 PAM	M1 antag	CHRM1 agonist	M1 ag parental	M1 PAM parental
CCOC(=O)N1CCC(N2CCN(c3cc(C)ccc3C)CC2)CC1	-9.5	-11.8	51.4*	4.1	1.9	2.8
CCc1ccc(C(=O)NNC(=O)CCC2CCCCC2)cc1	-11.1	15.9	-16.5	-6.4	0.6	7.5
COc1c(C)cc(C(O)c2ncc(-c3ccccc3F)[nH]2)cc1C (centres undefined)	-19.2	5.9	-14.8	-0.2	2.1	22.7
Cc1ccsc1CN(C(=O)c1ccccc1)C1CCS(=O)(=O)C1 (centres undefined)	-4.7	5.0	-3.4	-3.1	0.8	3.9
CC(C)(CNC(=O)Cc1ccc(NS(=O)(=O)c2cccc(C(F)(F)F)c2)cc1)N1CCOCC1	9.5	-12.6	33.7*	-5.8	0.1	-11.1
O=C(NCc1ccco1)c1ccc(CN2CCOCC2)cc1	24.2*	-7.8	21.6	-0.1	-0.3	-7.5
CCOC(=O)C1CCCN(C/C=C/c2ccccc2)C1 (centres undefined)	3.7	-26.7	56.3*	-11.4	-0.3	-15.6
COc1ccc(C(CC(=O)c2ccc(C)cc2)Nc2ccc([N+](=O)[O-])cc2)cc1 (centres undefined)	14.2	-7.1	8.8	-8.5	15.4*	17.6
C=CCNC(=O)C1CC1(c1cccc(C)c1)c1cccc(C)c1 (centres undefined)	1.9	13.1	-0.2	0.6	0.1	5.8
CCc1nc2ccc(C(=O)NCCN3CCCC3)cn2c1N(C)Cc1ccc(OC)cc1	-5.2	-28.4	45.3*	-10.2	0.1	11.5
COc1ccc(CN2CCNC(=O)C2CC(=O)N2CCCN(C(C)=O)CC2)c(OC)c1 (centres undefined)	-3.0	0.1	1.4	1.3	7.2	-5.2
O=C1CC(c2ccccc2)CC(O)=C1C=NCCN1CCNCC1 (centres undefined)	-3.2	-7.4	25.2*	10.1	0.4	14.3
Cc1nn(CC(=O)NCc2cccnc2)c(C)c1[N+](=O)[O-]	11.0	17.7	-11.7	-2.2	0.1	-17.2
O=C(O)CCCN1C(=O)NC2NC(=O)NC21 (centres undefined)	34.4*	-4.7	5.0	-2.6	-0.2	-6.8
CCN(CC)c1ccc(CNc2nnnn2C)cc1	-10.8	-30.1	60.4*	-9.8	-0.2	6.0
Cc1ccc(-c2ccc(/C=C3\SC(N4CCOCC4)=NC3=O)o2)cc1	-1.0	3.1	0.8	-6.0	1.5	7.8
CC(NC(=S)NCCc1ccccc1)C(c1cccs1)N1CCN(Cc2ccccc2)CC1 (centres undefined)	-8.4	-10.5	-1.0	-10.7	1.8	20.1
O=C(OCc1ccccc1)N1CCCC2CC1c1ccccc12 (centres undefined)	-12.5	-1.7	-8.7	-4.3	0.8	16.9
C[C@]12CCC(=O)C=C1C=C[C@@H]1[C@@H]2CC[C@@]2(C)[C@H]1CC[C@@]21CCC(=O)O1	-9.8	-12.5	-7.2	-5.1	4.9	9.3
